The panel holds about 79,000 compounds, 15% with a hit somewhere; the sample as a whole holds those more often. Activity calls are given as the source filed them. Rule as the data show it: active = growth inhibition above about 70%; inactive = the rest.
Experiments:
[1] = NCI Yeast Anticancer Drug Screen. Data for the rad50 strain (AID 155);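 also: 0% = growth of vehicle-only cultures of the same strain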; settings: S. cerevisiae rad50 strain growth inhibition; at 50.0 µM; active compounds read high
Outline: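 Yeast carrying a defined DNA repair defect were exposed to test compounds, and growth was compared with vehicle-treated controls to give percent inhibition.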

[2] = NCI Yeast Anticancer Drug Screen. Data for the mec2-1 strain (AID 157); settings: S. cerevisiae mec2-1 strain, at 50.0 µM, active compounds read high
Outline: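 Test agents were screened against the mec2-1 yeast strain, with defined DNA repair or cell cycle alteration. Growth was scored as inhibition against vehicle-only controls.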

[3] = NCI Yeast Anticancer Drug Screen. Data for the sgs1 mgt1 strain (AID 161);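 also: 0% = growth of cultures given vehicle only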; settings: S. cerevisiae sgs1 mgt1 strain, at 50.0 µM, active compounds read high
Outline: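 Inhibition of yeast growth, normalised to vehicle-treated controls, is reported for a strain bearing genetic alterations in DNA damage repair.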

[4] = NCI Yeast Anticancer Drug Screen. Data for the cln2 rad14 strain (AID 165);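 also: 0% = growth equal to vehicle treated cultures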; settings: S. cerevisiae cln2 rad14 strain, at 50.0 µM, active compounds read high
Outline: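 Growth of compound-exposed yeast (cln2 rad14 genotype) measured and expressed as inhibition relative to vehicle.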

[5] = NCI Yeast Anticancer Drug Screen. Data for the bub3 strain (AID 167); settings: S. cerevisiae bub3 mutant strain, at 50.0 µM, active compounds read high
Outline: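 Compounds were applied to a genetically altered yeast strain carrying a cell-cycle control defect. Growth inhibition was scored against vehicle-treated controls.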

[6] = NCI Yeast Anticancer Drug Screen. Data for the mlh1 rad18 strain (AID 175); settings: S. cerevisiae mlh1 rad18 strain growth inhibition; at 50.0 µM; active compounds read high
Outline: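 In this whole-cell yeast screen, a strain with altered DNA damage repair is challenged with compound, and its growth is measured against matched vehicle-treated controls.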

Measured: growth inhibition

CCN(CC)CCNc1cc2ccccc2c2sc3ccccc3c(=O)c12
active: [1] 98.5% | [2] 99.2% | [3] 97.6% | [4] 98.8% | [5] 98.2% | [6] 98.3%

CC(C)(C)CC(C)(C)NCc1ccccc1
inactive: [1] 22.9% | [2] -5.55% | [3] 2.5% | [4] 0.2% | [5] 2.5% | [6] 18.3%

CC1CCCC(CCO)CC1 (stereo unspecified)
inactive: [1] 11.6% | [2] 5.8% | [3] 6.4% | [4] 0.1% | [5] 15.7% | [6] 6.3%

N#Cc1ccc(NN=NCCCCCl)cc1
inactive: [1] 8.85% | [2] -8.3% | [3] 14.8% | [4] 3.05% | [5] -6.7% | [6] 2.6%

Cn1cnc2c(Cl)ncnc21
inactive: [1] 12.9% | [2] 34.5% | [3] -20.9% | [4] -18.4% | [5] -0.55% | [6] 5.65%

CCCCCCCC(=O)Oc1ccccc1
inactive: [1] 14.1% | [2] -10.5% | [3] -0.75% | [4] -10% | [5] -2.3% | [6] -1.2%

CC1=C(C(=O)Nc2ccc([N+](=O)[O-])cc2)C(c2cccc([N+](=O)[O-])c2)C(C(=O)Nc2ccc([N+](=O)[O-])cc2)=C(C)N1
inactive: [1] -9.25% | [2] -4.4% | [3] 12.9% | [4] -17.1% | [5] -15.3% | [6] -15.1%

CSc1nc(COC(=O)NC(C)C)c(COC(=O)NC(C)C)n1Cc1ccccc1
inactive: [1] 2.45% | [2] 3.7% | [3] 1.35% | [4] 1.65% | [5] 5.4% | [6] 2.5%

CCOC(=O)C(C(=O)OC(c1ccccc1)c1ccccc1)(C(c1ccccc1)c1ccccc1)C(c1ccccc1)c1ccccc1
inactive: [1] 0.45% | [2] 18% | [3] 1.65% | [4] -9.25% | [5] -1.4% | [6] -10.8%

COc1cc(/C=C/C(=O)O)cc(OC)c1OC
inactive: [1] -4.95% | [2] -2.1% | [3] 12.9% | [4] 6.1% | [5] 11.2% | [6] 10.7%

c1ccn2c(CCc3nnc4ccccn34)nnc2c1
inactive: [1] -1.75% | [2] -8.4% | [3] -6.35% | [4] -18.3% | [5] -1.9% | [6] -13.1%

O=CNc1ccc(Br)cc1
inactive: [1] -8.3% | [2] -0.9% | [3] 11.4% | [4] 0.7% | [5] -1.15% | [6] 9.95%

N#Cc1c(-c2cccn(-c3ccccc3)c2=O)cc(-c2ccccc2)[nH]c1=O
inactive: [1] 1.55% | [2] -5.65% | [3] -5.7% | [4] -19.1% | [5] 0.9% | [6] 9.1%

Cc1cccc(C(=O)NN)c1O
inactive: [1] -1.7% | [2] -14.7% | [3] -6.25% | [4] 5.7% | [5] 23.9% | [6] 22.2%

COc1cc(NC(C)=O)c2[nH]c3c(C)cc(NC(C)=O)c(C)c3c2c1
inactive: [1] -25.6% | [2] -55.1% | [3] -67.2% | [4] -34.5% | [5] -27.6% | [6] -56.7%

O=C1CCCCCCCC(=O)Nc2ccc3nc4ccccc4c(c3c2)SCCCCCCCCCSc2c3ccccc3nc3ccc(cc23)N1
inactive: [1] 27.7% | [2] -13.2% | [3] -6.75% | [4] -13.2% | [5] -6.5% | [6] 4.2%

Nc1ccccc1/C=C/c1ccnc2ccccc12
inactive: [1] 3.7% | [2] 2.55% | [3] 23.6% | [4] 10.2% | [5] -18.1% | [6] 47.8%

CC(=O)N(C)Nc1ccccc1
inactive: [1] 2.45% | [2] -10.7% | [3] 17.9% | [4] -7.4% | [5] 19.7% | [6] -17.6%

CCOC(=O)C(c1ccc(C)cc1)C(Cl)(Cl)Cl (stereo unspecified)
inactive: [1] 2.45% | [2] -9.55% | [3] 3.85% | [4] -1.05% | [5] -11.5% | [6] 26.4%

CCOC(=O)CCCl
inactive: [1] 24% | [2] 15.6% | [3] -2.95% | [4] 30.2% | [5] 31.3% | [6] 12.8%

COc1ccc2[nH]c3c4c(c(C)cc3c2c1)OC(C)(C)C=C4
inactive: [1] 16.2% | [2] -5.75% | [3] -4.05% | [4] -43.3% | [5] -16.6% | [6] -6.15%

c1ccc(-c2cnc3cccnc3n2)cc1
inactive: [1] -2.1% | [2] -24.7% | [3] -19.2% | [4] -36.5% | [5] -10.1% | [6] -12.6%

CC(=O)N(C(C)=O)c1ccccc1/C=C1\CCOC1=O
inactive: [1] -16.4% | [2] -18.9% | [3] -2.25% | [4] -5.05% | [5] 11.6% | [6] -17.6%

N#CC(Nc1ccccc1)c1ccc(C(C#N)Nc2ccccc2)cc1 (stereo unspecified)
inactive: [1] 3.2% | [2] 8.2% | [3] -45.2% | [4] -21.1% | [5] -16.2% | [6] -34.2%

C#CC1(O)CCC2[C@@H]3CCc4cc(Oc5nc(F)nc(-c6c7ccccc7cn6C)n5)ccc4C3CC[C@@]21C (stereo partly specified)
inactive: [1] 37.5% | [2] 25.3% | [3] 1.4% | [4] 5.05% | [5] 32.6% | [6] 42.8%

CCOC(=O)/C(=C/c1ccc(N(CCC#N)CCC#N)cc1C)NC(=O)/C=C/c1ccccc1
inactive: [1] -2.25% | [2] -5.85% | [3] -16.2% | [4] -20.6% | [5] -25.4% | [6] -9.65%

CS/C(=N/N=C/c1ccc2ccccc2n1)SS/C(=N/N=C\c1ccc2ccccc2n1)SC
inactive: [1] -8.05% | [2] 13.8% | [3] -12.4% | [4] -19.9% | [5] -0.3% | [6] -39.9%

N#Cc1nc(C(O)c2ccccc2)oc1N (stereo unspecified)
inactive: [1] -6.75% | [2] 16.4% | [3] -7.05% | [4] 11.8% | [5] -10.3% | [6] -71.1%

CSc1nc(N)n2nc(C3CC3)cc2n1
inactive: [1] 5.5% | [2] -10.8% | [3] 16.1% | [4] 21.4% | [5] 15.9% | [6] 3.4%

CC1(CBr)COC(c2ccccc2)(C2CCCCC2)OC1 (stereo unspecified)
inactive: [1] -1.9% | [2] -14.8% | [3] -5.55% | [4] -1.9% | [5] -13.7% | [6] 23.7%

O=c1c2cc3ccccc3cc2c(=O)n2n1CC(O)C(Br)C2 (stereo unspecified)
inactive: [1] 64.7% | [2] 20.9% | [3] 36.5% | [4] -28.6% | [5] -3.2% | [6] 17.7%

CC(=O)OCC(C)(C)COC(C)=O
inactive: [1] 2.6% | [2] 1.65% | [3] -11.6% | [4] -7.9% | [5] -5.25% | [6] -11.2%

O=C(O)c1cccc(-c2nn[nH]n2)c1
inactive: [1] 2.75% | [2] 0.5% | [3] -4.55% | [4] -55% | [5] 0.25% | [6] -2.7%

O=C(OC[P+](c1ccccc1)(c1ccccc1)c1ccccc1)c1ccccc1
inactive: [1] 44% | [2] 47.1% | [3] 44.9% | [4] 33.8% | [5] 38.6%
active: [6] 81.2%

COc1c(C)c2c(c(Br)c1N)COCO2
inactive: [1] 3.75% | [2] 16.9% | [3] -10.7% | [4] 8.95% | [5] -7.05% | [6] -21.6%

NCCCCC(N)C(=O)NC1C(CO)OC(n2cnc3c(N)ncnc32)C1O (stereo unspecified)
inactive: [1] 31.9% | [2] 13.2% | [3] 7.55% | [4] 14.3% | [5] 5.75% | [6] 30.1%

CCOC(=O)c1cc(C)nc2c(Cl)cc(Cl)cc12
inactive: [1] 13% | [2] 10.8% | [3] -34.4% | [4] -2.9% | [5] 10.4% | [6] 7.95%

CN(C)CCCN1CCc2c([nH]c3ccccc23)C1c1cccnc1 (stereo unspecified)
inactive: [1] -3.35% | [2] -14.8% | [3] -0.45% | [4] -0.75% | [5] -6.2% | [6] -21.1%

O=C1/C(=C/c2ccc(Cl)cc2)CCC1CCN1CCOCC1 (stereo unspecified)
inactive: [1] 46.9% | [2] 40.5% | [3] 51.2% | [4] 60% | [5] 41.2% | [6] 59.2%

O=C(N=c1ccc2nc(=O)[nH]n(O)c-2c1)C(F)(F)F
inactive: [1] -12.1% | [2] 5.5% | [3] -13.4% | [4] -10.3% | [5] -46.6% | [6] -32.7%

CC(=O)OCC1OC(OC(C)=O)C(NC(=O)CNC(=O)OCc2ccccc2)C(OC(C)=O)C1OC(C)=O (stereo unspecified)
inactive: [1] 21.8% | [2] 2.8% | [3] -16.9% | [4] 7.8% | [5] -4.75% | [6] 4.35%
